What all share (details): mRNA level, 48 h; actives raise or lower the signal
Read-out in one assay: MYC, MYC (gene 4609)
Briefly: LTEA_HepaRG_MYC: Life Technologies and Expression Analysis (LTEA) Assay for MYC using HepaRG (AID 2283518). Summed up: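 Cells are thawed, plated and cultured 48 h, then treated for 48 h with test chemicals (eight half-log concentrations from 100 uM, 0.5% DMSO vehicle). RNA is isolated and MYC expression quantified by qRT-PCR against three housekeeping genes.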

Read-out in assay [1]: matrix metalloproteinase-3 (MMP3), MMP3 (gene 4314)
The experiment in a line: LTEA_HepaRG_MMP3: Life Technologies and Expression Analysis (LTEA) Assay for matrix metalloproteinase-3 (MMP3) using HepaRG (AID 2283519). Summed up: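 Differentiated human HepaRG cells, plated 48 h on collagen I, were exposed in duplicate for 48 h in serum-free induction medium to eight half-log concentrations up to 100 uM in 0.5% DMSO. MMP3 mRNA was quantified by TaqMan qRT-PCR, normalised to ACTB, GAPDH and POLR2A.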

Read-out in assay [2]: Paternally Expressed 10 (PEG10), PEG10 (gene 23089)
The experiment in a line: LTEA_HepaRG_PEG10: Life Technologies and Expression Analysis (LTEA) Assay for Paternally Expressed 10 (PEG10) using HepaRG (AID 2283520). Summed up:
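HepaRG, 48 h post-plating → serum-free induction medium → 48 h chemical exposure (duplicate, 8-pt, max 100 uM, half-log, 0.5% DMSO) → lysis in RLT → TaqMan qRT-PCR for PEG10, ACTB/GAPDH/POLR2A normalisation.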

Read-out in assay [3]: Protein phosphatase 2A (PPP2R4), PTPA (gene 5524)
The experiment in a line: LTEA_HepaRG_PPP2R4: Life Technologies and Expression Analysis (LTEA) Assay for Protein phosphatase 2A (PPP2R4) using HepaRG (AID 2283522). Summed up:
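Readout is PPP2R4 transcript level by microfluidic qRT-PCR after 48 h chemical treatment of human HepaRG liver cells. Concentrations spanned 100 uM downward in half-log steps; gain or loss of signal was fitted relative to DMSO.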

Read-out in assay [4]: Phosphatase and tensin (PTEN), PTEN (gene 5728)
Briefly: LTEA_HepaRG_PTEN: Life Technologies and Expression Analysis (LTEA) Assay for Phosphatase and tensin (PTEN) using HepaRG (AID 2283523). Summed up: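 Differentiated human HepaRG cells, plated 48 h then switched to serum-free induction medium, were exposed in duplicate for 48 h to eight half-log concentrations up to 100 uM in 0.5% DMSO. PTEN mRNA measured by TaqMan qRT-PCR, normalized to ACTB/GAPDH/POLR2A, bidirectional fit versus DMSO.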

Read-out in assay [5]: solute carrier (SLC22A1), SLC22A1 (gene 6580)
The experiment in a line: LTEA_HepaRG_SLC22A1: Life Technologies and Expression Analysis (LTEA) Assay for solute carrier (SLC22A1) using HepaRG (AID 2283524). Summed up: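 Human HepaRG cells were plated 48 h, switched to serum-free induction medium, then exposed in duplicate for 48 h to 8-point half-log series from 100 uM in 0.5% DMSO. SLC22A1 mRNA measured by qRT-PCR, normalized to ACTB/GAPDH/POLR2A, fitted bidirectionally versus DMSO.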

Read-out in assay [6]: Pyruvate Dehydrogenase Kinase 4 (PDK4), PDK4 (gene 5166)
The experiment in a line: LTEA_HepaRG_PDK4: Life Technologies and Expression Analysis (LTEA) Assay for Pyruvate Dehydrogenase Kinase 4 (PDK4) using HepaRG (AID 2283525). Summed up: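 Differentiated human HepaRG cells, pre-cultured 48 h, were exposed in duplicate for 48 h in serum-free induction medium to eight half-log concentrations up to 100 uM in 0.5% DMSO. PDK4 mRNA was quantified by qRT-PCR, normalized to ACTB, GAPDH and POLR2A, bidirectional fitting versus DMSO.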

Read-out in assay [7]: NAD(P)H dehydrogenase [quinone] 1 (NQO1), NQO1 (gene 1728)
Briefly: LTEA_HepaRG_NQO1: Life Technologies and Expression Analysis (LTEA) Assay for NAD(P)H dehydrogenase [quinone] 1 (NQO1) using HepaRG (AID 2283526). Summed up: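 HepaRG, 48 h post-plating → serum-free induction medium → test chemical 48 h (duplicate, 100 uM top, half-log x8, 0.5% DMSO) → RNA isolation → qRT-PCR, ACTB/GAPDH/POLR2A normalization; bidirectional curve fit vs DMSO baseline.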

Read-out in assay [8]: Nuclear factor erythroid 2-related factor 2 (Homo sapiens) (UniProt Q16236)
The experiment in a line: LTEA_HepaRG_NFE2L2: Life Technologies and Expression Analysis (LTEA) Assay for Nuclear factor erythroid 2-related factor 2 (NFE2L2) Transcription Factor using HepaRG (AID 2283527). Summed up:
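Differentiated human HepaRG cells in serum-free induction medium were exposed for 48 h to eight concentrations (top 100 uM, half-log dilutions, 0.5% DMSO), in duplicate. NFE2L2 mRNA was quantified by TaqMan qRT-PCR, normalized to ACTB, GAPDH and POLR2A, with bidirectional fitting versus DMSO.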

Read-out in assay [9]: succinate dehydrogenase complex iron sulfur subunit B (SDHB), SDHB (gene 6390)
The experiment in a line: LTEA_HepaRG_SDHB: Life Technologies and Expression Analysis (LTEA) Assay for succinate dehydrogenase complex iron sulfur subunit B (SDHB) using HepaRG (AID 2283528). Summed up: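 SDHB transcript level read by TaqMan qRT-PCR, housekeeping-normalised (ACTB, GAPDH, POLR2A), after 48 h chemical treatment of plated HepaRG cells; eight concentrations top 100 uM, half-log steps, 0.5% DMSO, duplicates; fitted both directions against DMSO.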

Read-out in assay [10]: Signal transducer and activator of transcription 3 (Homo sapiens) (UniProt P40763)
The experiment in a line: LTEA_HepaRG_STAT3: Life Technologies and Expression Analysis (LTEA) Assay for Signal transducer and activator of transcription (STAT3) using HepaRG (AID 2283529). Summed up: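 Differentiated human HepaRG cells in serum-free induction medium were exposed in duplicate for 48 h to eight half-log concentrations up to 100 uM in 0.5% DMSO. STAT3 mRNA was quantified by TaqMan qRT-PCR, normalized to ACTB, GAPDH and POLR2A, and fitted bidirectionally against DMSO.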

Read-out in assay [11]: solute carrier (SLCO1B1), SLCO1B1 (gene 10599)
The experiment in a line: LTEA_HepaRG_SLCO1B1: Life Technologies and Expression Analysis (LTEA) Assay for solute carrier (SLCO1B1) using HepaRG (AID 2283530). Summed up:
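Gain or loss of SLCO1B1 mRNA is fitted against the 0.5% DMSO vehicle in human HepaRG liver cells treated 48 h at up to 100 uM in half-log steps. Expression comes from qRT-PCR normalized to endogenous controls.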

Read-out in assay [12]: sulfotransferase 2A1 (SULT2A1), SULT2A1 (gene 6822)
Briefly: LTEA_HepaRG_SULT2A1: Life Technologies and Expression Analysis (LTEA) Assay for sulfotransferase 2A1 (SULT2A1) using HepaRG (AID 2283531). Summed up: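 Cells were plated and cultured 48 h, switched to serum-free induction medium, then dosed in duplicate for 48 h (8 concentrations, max 100 uM). RNA was isolated and SULT2A1 expression measured by qRT-PCR; gain or loss of signal fitted relative to DMSO.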

Read-out in assay [13]: Transforming Growth Factor (TGFA), TGFA (gene 7039)
The experiment in a line: LTEA_HepaRG_TGFA: Life Technologies and Expression Analysis (LTEA) Assay for Transforming Growth Factor (TGFA) using HepaRG (AID 2283532). Summed up:
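Differentiated human HepaRG cells, plated 48 h then switched to serum-free induction medium, were exposed in duplicate for 48 h to 8-point half-log series from 100 uM in 0.5% DMSO. TGFA mRNA measured by qRT-PCR, normalized to ACTB/GAPDH/POLR2A, bidirectional fit versus DMSO.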

Read-out in assay [14]: Transforming Growth Factor (TGFB1), TGFB1 (gene 7040)
Briefly: LTEA_HepaRG_TGFB1: Life Technologies and Expression Analysis (LTEA) Assay for Transforming Growth Factor (TGFB1) Transporter using HepaRG (AID 2283533). Summed up:
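Expression change of TGFB1 in human HepaRG cells is measured after a 48 h chemical exposure, up to 100 uM in 0.5% DMSO vehicle. Curves are fitted in both directions relative to the DMSO baseline.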

Read-out in a further assay: TIMP1, TIMP1 (gene 7076)
The experiment in a line: LTEA_HepaRG_TIMP1: Life Technologies and Expression Analysis (LTEA) Assay for TIMP1 using HepaRG (AID 2283534). Summed up: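 We dosed human liver HepaRG cultures for 48 hours with up to 100 uM test chemical and measured TIMP1 expression by qRT-PCR. Activity in either direction is fitted relative to the 0.5% DMSO vehicle.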

Read-out in assay [15]: Tumor necrosis factor receptor 1 (TNFRSF1A), TNFRSF1A (gene 7132)
The experiment in a line: LTEA_HepaRG_TNFRSF1A: Life Technologies and Expression Analysis (LTEA) Assay for Tumor necrosis factor receptor 1 (TNFRSF1A) using HepaRG (AID 2283535). Summed up:
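Expression of TNFRSF1A in human HepaRG liver cells was measured by qRT-PCR 48 h after chemical dosing (maximum 100 uM). Bidirectional curve fitting used 0.5% DMSO as baseline.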

Read-out in assay [16]: Thyroid Hormone Responsive (THRSP), THRSP (gene 7069)
The experiment in a line: LTEA_HepaRG_THRSP: Life Technologies and Expression Analysis (LTEA) Assay for Thyroid Hormone Responsive (THRSP) using HepaRG (AID 2283536). Summed up:
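Differentiated human HepaRG cells were exposed in duplicate for 48 h in serum-free induction medium to eight concentrations (top 100 uM, half-log steps, 0.5% DMSO). Expression was quantified by TaqMan qRT-PCR, normalized to ACTB, GAPDH and POLR2A, with bidirectional fitting against DMSO.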

Read-out in assay [17]: Cellular tumor antigen p53 (Homo sapiens) (UniProt P04637)
The experiment in a line: LTEA_HepaRG_TP53: Life Technologies and Expression Analysis (LTEA) Assay for Tumor Protein P53 (TP53) using HepaRG (AID 2283537). Summed up: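 TP53 transcript measured by qRT-PCR, normalized to three housekeeping genes, after 48 h treatment of human HepaRG cultures with chemicals from 100 uM downward in half-log steps (0.5% DMSO vehicle, serum-free induction medium). Up- or down-regulation fitted against DMSO.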

We go through three compounds from PubChem BioAssay (EPA / NIEHS).

The source made the active and inactive calls. How the source made its calls: active means hit-call score of the fitted dose curve at least 0.9, where 1 is the maximum; inactive means score below 0.9.

Sequence of Signal transducer and activator of transcription 3 (Homo sapiens) (P40763 whole entry, looked up): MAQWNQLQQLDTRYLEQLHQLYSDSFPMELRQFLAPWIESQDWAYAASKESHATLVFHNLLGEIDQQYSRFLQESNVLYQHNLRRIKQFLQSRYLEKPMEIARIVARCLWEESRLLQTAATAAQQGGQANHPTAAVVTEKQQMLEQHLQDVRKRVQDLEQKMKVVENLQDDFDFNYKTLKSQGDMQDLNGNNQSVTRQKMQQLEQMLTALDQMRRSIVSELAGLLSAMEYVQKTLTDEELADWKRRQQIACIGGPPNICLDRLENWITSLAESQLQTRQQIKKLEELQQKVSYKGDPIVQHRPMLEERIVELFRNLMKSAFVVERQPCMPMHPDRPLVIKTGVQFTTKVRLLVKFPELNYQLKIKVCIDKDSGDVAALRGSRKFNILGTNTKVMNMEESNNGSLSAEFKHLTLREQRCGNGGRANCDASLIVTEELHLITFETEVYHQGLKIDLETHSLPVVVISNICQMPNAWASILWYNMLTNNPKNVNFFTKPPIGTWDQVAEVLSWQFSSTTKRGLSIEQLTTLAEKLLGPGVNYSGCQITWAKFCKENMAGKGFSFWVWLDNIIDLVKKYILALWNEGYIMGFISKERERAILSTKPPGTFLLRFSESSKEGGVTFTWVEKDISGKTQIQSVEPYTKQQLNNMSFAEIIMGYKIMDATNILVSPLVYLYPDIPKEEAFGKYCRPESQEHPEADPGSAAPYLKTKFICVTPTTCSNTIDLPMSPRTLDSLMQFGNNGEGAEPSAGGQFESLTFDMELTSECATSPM
Sequence of Nuclear factor erythroid 2-related factor 2 (Homo sapiens) (Q16236 whole entry, looked up): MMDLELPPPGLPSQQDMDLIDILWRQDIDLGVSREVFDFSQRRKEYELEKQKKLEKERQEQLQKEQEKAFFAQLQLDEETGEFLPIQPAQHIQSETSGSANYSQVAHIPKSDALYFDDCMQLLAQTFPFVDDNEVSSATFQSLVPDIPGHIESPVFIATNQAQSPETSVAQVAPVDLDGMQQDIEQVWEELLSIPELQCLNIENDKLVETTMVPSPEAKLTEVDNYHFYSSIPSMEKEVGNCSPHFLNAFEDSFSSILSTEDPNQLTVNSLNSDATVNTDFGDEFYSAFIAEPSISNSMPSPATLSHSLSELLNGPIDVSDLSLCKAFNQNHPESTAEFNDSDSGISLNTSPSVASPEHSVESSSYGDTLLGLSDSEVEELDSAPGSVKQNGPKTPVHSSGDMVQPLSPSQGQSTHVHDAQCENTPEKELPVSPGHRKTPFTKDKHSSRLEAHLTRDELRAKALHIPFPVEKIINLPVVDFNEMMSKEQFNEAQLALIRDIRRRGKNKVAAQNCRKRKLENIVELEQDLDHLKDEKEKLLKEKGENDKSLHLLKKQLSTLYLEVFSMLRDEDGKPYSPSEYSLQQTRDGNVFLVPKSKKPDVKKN
Sequence of Cellular tumor antigen p53 (Homo sapiens) (P04637 whole entry, looked up): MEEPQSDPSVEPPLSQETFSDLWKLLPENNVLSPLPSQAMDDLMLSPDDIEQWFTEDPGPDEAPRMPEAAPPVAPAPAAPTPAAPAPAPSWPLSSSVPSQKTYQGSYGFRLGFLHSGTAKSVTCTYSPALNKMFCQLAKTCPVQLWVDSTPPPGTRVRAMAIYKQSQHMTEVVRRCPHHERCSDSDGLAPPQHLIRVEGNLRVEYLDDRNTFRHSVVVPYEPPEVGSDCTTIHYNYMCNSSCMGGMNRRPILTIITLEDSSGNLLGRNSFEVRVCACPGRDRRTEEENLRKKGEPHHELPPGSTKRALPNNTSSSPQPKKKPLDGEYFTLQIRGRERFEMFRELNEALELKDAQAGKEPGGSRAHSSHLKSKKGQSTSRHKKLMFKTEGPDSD

Turning to `O=C(NS(=O)(=O)/C=C/c1cccs1)c1ccc(F)cc1Br`, the outcome with MYC, MYC (gene 4609) is “inactive”; in [1], “inactive”; in [3] it was “inactive”; in assay [4], “inactive”; in assay [5], “inactive”; in assay [6], “inactive”. Further, the compound was called inactive in [7], in [8], in assay [9], in assay [10], in assay [11] and in assay [12]. Besides, the outcome in assay [13] is “inactive”; in [14], “inactive”; with TIMP1, TIMP1 (gene 7076) it was “inactive”; in assay [15] it was “inactive”; in assay [16], “inactive”. The AC50 in [2] was 50 µM (active).
As for `CCCCCCCCCCCCCCOS(=O)(=O)O`, the outcome with MYC, MYC (gene 4609) is “inactive”; in assay [1] it was “inactive”; in assay [2], “inactive”; in assay [3] it was “inactive”; in [4], “inactive”; in assay [7], “inactive”. The compound was classed as inactive in [8], in [9], in [10], in assay [11], in [12] and in [13]. The outcome is “inactive” in assay [14]; “inactive” in the assay with TIMP1, TIMP1 (gene 7076); “inactive” in [15]; “inactive” in assay [16]; “inactive” in [17]. Besides, the results for the concentration at half-maximal activity (AC50) in [5] and in [6] were 80.6 µM (active) and 49.6 µM (active), respectively.
In the case of `CCc1nc(N)nc(N)c1-c1ccc(Cl)cc1`, the AC50 is 78.7 µM (active) in the assay with MYC, MYC (gene 4609); 38.9 µM (active) in assay [2]; 21.1 µM (active) in assay [5]; 50 µM (active) in assay [6]; 1.33 µM (active) in assay [12]; 76.3 µM (active) in [16]. Further, the result in assay [1], in assay [3], in assay [4], in [7], in [8] and in assay [9] was inactive. The outcome in assay [10] was “inactive”; in assay [11] it was “inactive”; in [13], “inactive”; in [14] it was “inactive”; in the assay with TIMP1, TIMP1 (gene 7076), “inactive”; in assay [15], “inactive”. For the same compound, the compound was called inactive in assay [17].
